# Experimental data published in PubChem BioAssay.
# Results filed as inconclusive are left out. Active and inactive are the calls of the source. Unless noted, no stated cut-off is given here; in the data, active means inhibition above about 80%; inactive means the rest.
# Key:
# [1] = growth inhibition of DIPG glioma cells, dose response, cell-based, SU-DIPG-XIII, MIPE5.0, CellTiter-Glo, qHTS (AID 1347064; cut-off not given, nearly all actives have AC50 up to about 23 µM;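 further: cells exposed to compound for 48 hours before the viability read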); details: SU-DIPG-XIII viability, CellTiter-Glo ATP luminescence
# [2] = viability loss in pontine glioma line – cell-based, SU-DIPG-XXV, MIPE5.0, CellTiter-Glo, qHTS, dose response (AID 1347065; cut-off not given, nearly all actives have AC50 up to about 26 µM;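 further: cells exposed to compound for 48 hours before ATP readout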); details: CellTiter-Glo ATP luminescence
# [3] = JHH-DIPG-1 glioma cell viability, MIPE5.0 library, CellTiter-Glo luminescence, qHTS (AID 1347067; cut-off not given, nearly all actives have AC50 up to about 26 µM;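 further: cells exposed to compound for 48 hours before readout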); details: JHH-DIPG-1 glioma viability, CellTiter-Glo ATP luminescence
# [4] = SU-DIPG-XXV glioma cell viability, MIPE5.0 library, qHTS (AID 1347068; cut-off not given, nearly all actives have IC50 up to about 30 µM;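 further: cells exposed to compound for 48 hours before viability readout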)
# [5] = LFS_MB_P medulloblastoma growth inhibition, cell-based, chromothripsis tumors, cisplatin or BGB combos (AID 1671449); details: LFS_MB_P medulloblastoma cells;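 further: cells exposed for 96 hours; 0% = vehicle DMSO and 100% = killing by high DMSO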
# [6] = HDN33 neuroblastoma growth inhibition, cell-based, chromothripsis tumors, cisplatin or BGB combos (AID 1671450); details: HDN33 neuroblastoma cells, stronger effect = higher value;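 further: cells exposed to compound for four days; 0% = vehicle DMSO and 100% = cell killing by high DMSO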
# [7] = ICB984 medulloblastoma cell growth inhibition, synergistic combos for chromothripsis tumors, cisplatin or BGB combos (AID 1671451; call rule not given here;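 further: cells exposed for 96 hours before readout; 0% = vehicle DMSO and 100% = killing by high DMSO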); details: ICB984 medulloblastoma cells, drug combinations, stronger effect = higher value
# [8] = LFS_MB_1R medulloblastoma cell growth inhibition, synergistic combos for chromothripsis tumors, cisplatin or BGB combos (AID 1671452); details: LFS_MB_1R medulloblastoma cells, stronger effect = higher value;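 further: cells exposed for 96 hours before readout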
# [9] = HTB85 osteosarcoma cell growth inhibition, synergistic combos for chromothripsis tumors, BGB or cisplatin IC20 combos (AID 1671453); details: HTB85 osteosarcoma cells, drug combinations, stronger effect = higher value;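 further: cells exposed for 96 hours before readout; 0% = vehicle DMSO and 100% = high DMSO killing control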
# [10] = CRL2098 osteosarcoma cell growth inhibition, synergistic combos for chromothripsis tumors, BGB or cisplatin IC20 combos (AID 1671454); details: CRL2098 osteosarcoma cells, drug combinations, stronger effect = higher value;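 further: cells exposed for 96 h before readout; 0% = vehicle DMSO and 100% = killing by high DMSO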
# [11] = HD-MB03 medulloblastoma cell growth inhibition, synergistic combos for chromothripsis tumors, BGB or cisplatin IC20 combos (AID 1671455; in the data active means inhibition above about 83%;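 further: 0% = vehicle DMSO and 100% = high DMSO as cytotoxic control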); details: HD-MB03 medulloblastoma cells, stronger effect = higher value
# [12] = UWB1.289 ovarian carcinoma cell growth inhibition, synergistic combos for chromothripsis tumors, BGB or cisplatin combos (AID 1671456); details: UWB1.289 ovarian carcinoma cells, stronger effect = higher value;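 further: cells exposed to compound for four days; 0% = vehicle DMSO and 100% = killing by high DMSO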
# [13] = LFS_MB_2R medulloblastoma cell growth inhibition, synergistic combos for chromothripsis tumors, cisplatin combos (AID 1671457); details: LFS_MB_2R medulloblastoma cells, stronger effect = higher value;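 further: cells exposed to compound for four days before readout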
# [14] = MDA-MB-436 breast carcinoma cell growth inhibition, synergistic combos for chromothripsis tumors, BGB or cisplatin combos (AID 1671458; call rule not given here;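 further: cells exposed for 96 hours; 0% = vehicle DMSO and 100% = killing by high DMSO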); details: MDA-MB-436 breast carcinoma growth inhibition, drug combinations, stronger effect = higher value
# [15] = UWB1.289_BRCA1 ovarian cancer growth, cell-based, BGB or cisplatin combinations (AID 1671459); details: UWB1.289 BRCA1 ovarian carcinoma, drug combinations, stronger effect = higher value
# [16] = human astrocyte viability loss, single and combined drugs, cytotoxicity control for chromothriptic childhood tumor combination screen, cell-based, BGB or cisplatin IC20 combos (AID 1671460); details: Human astrocytes, drug combinations, stronger effect = higher value;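 further: cells exposed to compounds for 96 hours before viability readout; 0% = vehicle and 100% = killing control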
# [17] = growth inhibition of BT084 medulloblastoma cells, cell-based, ICGC_MB145, cisplatin and BGB IC40 combos (AID 1671461); details: drug combinations, stronger effect = higher value;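 further: cells exposed to drugs for 96 hours; 0% = vehicle DMSO and 100% = high DMSO full killing control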
# [18] = growth inhibition of RCMB18 medulloblastoma cells, cell-based, cisplatin and BGB IC40 combos (AID 1671462); details: stronger effect = higher value;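 further: cells exposed to compound for four days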
# [19] = growth inhibition of CRL1545 osteosarcoma cells, cell-based, cisplatin and BGB IC20 combos (AID 1671464); details: stronger effect = higher value;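 further: cells exposed to compound for 96 hours before readout; 0% = vehicle DMSO and 100% = high DMSO killing control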
# [20] = measured here: combination with BGB IC40, at 0.05 µM
# [21] = measured here: with BGB IC20 combination, at 0.5 µM
# [22] = measured here: with cisplatin IC20 combination, at 0.5 µM
# [23] = measured here: combination with cisplatin, at 0.5 µM
# [24] = measured here: combination with cisplatin, at 5 µM
smiles,measurement,setting,value
c1cc(Nc2cc(C3CC3)[nH]n2)nc(Nc2ccc3nc[nH]c3c2)n1,AC50,[1],468 nM (active)
same,AC50,[2],590 nM (active)
same,AC50,[3],742 nM (active)
same,IC50,[4],1480 nM (active)
same,inhibition,"[5]; at 0.5 µM, stronger effect = higher value",-28.9% (inactive)
same,inhibition,"[5]; measured here: combination with BGB IC20, at 0.005 µM",-28.7%
same,inhibition,"[5]; measured here: combination with BGB IC40, at 0.005 µM",66.9%
same,inhibition,[5]; [20],3.2%
same,inhibition,"[5]; measured here: combination with cisplatin, at 0.5 µM, stronger effect = higher value",-45.7%
same,inhibition,"[5]; measured here: combination with cisplatin, at 5 µM, stronger effect = higher value",97.7%
same,inhibition,"[6]; BGB combo, at 5 µM",80.3%
same,inhibition,[6]; at 0.5 µM,13.6% (inactive)
same,inhibition,"[6]; cisplatin combo, at 5 µM",56.8%
same,inhibition,[6]; [21],15.5%
same,inhibition,[6]; [22],11.8%
same,inhibition,"[6]; single agent, at 5 µM",65%
same,inhibition,"[7]; BGB IC20 combo, at 0.005 µM",91.8%
same,inhibition,"[7]; BGB IC40 combo, at 0.005 µM",91.5%
same,inhibition,"[7]; BGB IC40 combo, at 0.05 µM",101%
same,inhibition,[7]; at 0.5 µM,-13.7% (inactive)
same,inhibition,"[7]; cisplatin combo, at 0.05 µM",102%
same,inhibition,"[7]; cisplatin combo, at 0.5 µM",-28%
same,inhibition,"[7]; cisplatin combo, at 5 µM",-12.8%
same,inhibition,"[7]; measured here: 5 uM single agent, at 5 µM",-7.27%
same,inhibition,[8]; at 0.5 µM,96.2% (active)
same,inhibition,[8]; [20],10.7%
same,inhibition,[8]; [23],97.7%
same,inhibition,[8]; [24],98.3%
same,inhibition,[9]; at 0.5 µM,92.1% (active)
same,inhibition,"[9]; measured here: with BGB IC20, at 0.5 µM",97.4%
same,inhibition,"[9]; measured here: with BGB IC20, at 5 µM",98.4%
same,inhibition,"[9]; measured here: with cisplatin IC20, at 0.5 µM",83.5%
same,inhibition,"[9]; measured here: with cisplatin IC20, at 5 µM",99.3%
same,inhibition,"[9]; single agent, at 5 µM",99.5%
same,inhibition,[10]; at 0.5 µM,28.9% (inactive)
same,inhibition,"[10]; measured here: combination with BGB at IC20, at 0.5 µM",57.3%
same,inhibition,"[10]; measured here: combination with cisplatin at IC20, at 0.5 µM",27.4%
same,inhibition,[11]; at 0.5 µM,31.9% (inactive)
same,inhibition,"[11]; measured here: combo with BGB at IC20, at 0.5 µM",43.7%
same,inhibition,"[11]; measured here: combo with cisplatin at IC20, at 0.5 µM",6.87%
same,inhibition,[12]; at 0.5 µM,67.4% (inactive)
same,inhibition,"[12]; measured here: inhibition with BGB combination, at 0.05 µM",37.1%
same,inhibition,"[12]; measured here: inhibition with cisplatin combination, at 0.05 µM",-9.86%
same,inhibition,[13]; at 0.5 µM,80.7% (active)
same,inhibition,[13]; [23],87.3%
same,inhibition,[13]; [24],91.1%
same,inhibition,[14]; at 0.5 µM,23.1% (inactive)
same,inhibition,"[14]; measured here: BGB combination, at 0.5 µM",22.4%
same,inhibition,"[14]; measured here: BGB combination, at 5 µM",75.1%
same,inhibition,"[14]; measured here: cisplatin combination, at 0.5 µM",5.08%
same,inhibition,"[14]; measured here: cisplatin combination, at 5 µM",88.8%
same,inhibition,"[15]; BGB combination, concentration series, at 5 µM",73.5%
same,inhibition,[15]; at 0.5 µM,79.3% (inactive)
same,inhibition,"[15]; cisplatin combination, concentration series, at 5 µM",72.2%
same,inhibition,[16]; at 0.5 µM,14.6% (inactive)
same,inhibition,"[16]; measured here: combo with BGB IC20, at 0.5 µM",33.6%
same,inhibition,"[16]; measured here: combo with cisplatin IC20, at 0.5 µM",-4.62%
same,inhibition,[17]; at 0.5 µM,44.8% (inactive)
same,inhibition,"[17]; cisplatin combination, at 0.5 µM",31.8%
same,inhibition,"[17]; cisplatin combination, at 5 µM",-81%
same,inhibition,"[17]; measured here: BGB IC40 combination 0.05 uM, at 0.05 µM",-10.1%
same,inhibition,"[17]; single agent, at 5 µM",22.9%
same,inhibition,[18]; at 0.5 µM,73.8% (inactive)
same,inhibition,"[18]; cisplatin combo, at 5 µM",83.5%
same,inhibition,"[18]; measured here: BGB IC40 combination, at 0.05 µM",22.4%
same,inhibition,[18]; [23],76.4%
same,inhibition,"[18]; single agent, at 5 µM",84.3%
same,inhibition,[19]; at 0.5 µM,-7.32% (inactive)
same,inhibition,[19]; [21],-9.54%
same,inhibition,[19]; [22],-7.92%
same,inhibition,"[19]; single agent, at 0.05 µM",-26.3%
same,inhibition,"[19]; single agent, at 5 µM",81.3%
